The campaign covered roughly 350,000 compounds. About 6,000 (1.7%) were called active. Roughly 5% stayed inconclusive and do not appear here. For the sample, actives were picked, then their nearest neighbours and some compounds at random. Values without a mark were called inactive. Rule as the data show it: active = CPE inhibition above about 20% (passing the limit was not always enough); inconclusive = no clear call, values can overlap the other calls; tested in BHK-21 cells.
Assay: inhibitors of DENV2 cytopathic effect, primary screen, cell-based, plate reader, single concentration (AID 651640);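 also: 0% = median of neutral control wells and 100% = median of positive control wells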
Details: DENV2-infected cells, cytopathic effect rescue, at 9.99 µM, active compounds read high
Work on `C[C@@H]1CN([C@@H](C)CO)C(=O)c2cc(C#Cc3ccncc3)cnc2O[C@@H]1CN(C)C(=O)CN(C)C` yielded a CPE inhibition of -5.91%.
With `COc1cccc(NC(=O)CN(C)C(=O)Cc2ccc(Cl)cc2Cl)c1` the CPE inhibition was -4.12%.
For `CO[C@@H]1CN(C)C(=O)c2cc(NS(=O)(=O)c3cn(C)cn3)ccc2OC[C@@H](C)N(CCC(F)(F)F)C[C@H]1C`, the CPE inhibition was -9.32%.
Work on `O=C(C1CCOCC1)N1CC(=O)N2[C@H](CO)[C@H](c3ccc(C#CC4CCCCC4)cc3)[C@H]2C1` yielded a CPE inhibition of -10.5%.
In the case of `O=C(NS(=O)(=O)c1cccs1)[C@H]1O[C@@H](n2ccc(=O)[nH]c2=O)[C@H](O)[C@@H]1O`, the CPE inhibition is reported as 77.5% (active).
Molecule `CN1C(=O)c2cc(NC(=O)Nc3ccccc3Cl)ccc2OC[C@H]2O[C@H](CC(=O)NCCCN3CCOCC3)CC[C@H]21` has a CPE inhibition of -4.69%.
In the case of `CCC(=O)Nc1ccc2c(c1)nc(CCN1CCN(c3ccccn3)CC1)n2C`, the CPE inhibition is reported as 0.997%.
Molecule `C[C@@H]1CN([C@@H](C)CO)C(=O)c2cc(C3=CCCC3)cnc2O[C@@H]1CN(C)C(=O)Cc1ccncc1` has a CPE inhibition of -2.39%.
Work on `C[C@@H]1CN([C@H](C)CO)C(=O)c2cccc(NC(=O)C3CC3)c2O[C@@H]1CN(C)C(=O)Nc1ccccc1` yielded a CPE inhibition of 8.03%.
Work on `CS(=O)(=O)N1[C@@H](C#N)[C@H](c2ccc(C#CC3CCCCC3)cc2)[C@@H]1CO` yielded a CPE inhibition of -6.42%.
`C[C@@H]1CN([C@@H](C)CO)C(=O)c2cccc(NC(=O)CCCCCC(=O)Nc3ccccc3N)c2O[C@H]1CN(C)C(=O)Nc1ccccc1` gave a CPE inhibition of 4.08%.
`C[C@@H](O)C#Cc1ccc([C@@H]2[C@@H](CO)N3CCCCN(C(=O)c4ccc(F)cc4)C[C@@H]23)cc1` showed a CPE inhibition of 2.55%.
With `COc1ccc(C[C@H]2CN3C(=NC[C@H]3C)N2CCNC(=O)CCC2CCCCC2)cc1` the CPE inhibition was -4.48%.
For `CCCc1nc2ccccc2n1C(C)C(=O)NC(C)(C)C` (stereo not given), the CPE inhibition was 34.6% (active).
`O=S(=O)(c1ccccc1)N1CC[C@@H]2[C@H]1c1cc(C#Cc3cccc(F)c3)ccc1N[C@@H]2CO` gave a CPE inhibition of -8.72%.
With `O=C(CN1CCOCC1)NC[C@@H]1N[C@@H](CO)[C@@H]1c1ccc(-c2ccccc2)cc1` the CPE inhibition was 29.8% (active).
In the case of `O=C(NCc1ccccc1)c1ccc(S(=O)(=O)Nc2cccc(C(F)(F)F)c2)cc1`, the CPE inhibition is reported as 2.44%.
`C[C@@H]1CN([C@@H](C)CO)C(=O)c2cc(NC(=O)Nc3ccc4c(c3)OCO4)ccc2O[C@@H](C)CCCCO[C@@H]1CN(C)C(=O)Nc1ccc2c(c1)OCO2` showed a CPE inhibition of 0.286%.
In the case of `C[C@H](CO)N1C[C@H](C)[C@H](CN(C)Cc2cccc(C(=O)O)c2)Oc2ncc(-c3ccccc3F)cc2C1=O`, the CPE inhibition is reported as 5.26%.
For `COCC(=O)Nc1ccc2c(c1)OC[C@@H](C)N(C(=O)c1ccncc1)C[C@@H](C)[C@@H](OC)CN(C)C2=O`, the CPE inhibition was 13.2%.
Molecule `CCc1cnc(N2[C@H](C#N)[C@H](c3ccccc3-c3ccccc3C)[C@H]2CO)s1` has a CPE inhibition of 6.09%.
For `Cc1noc(C)c1NC(=O)N(C)C[C@@H]1Oc2cc(C#CCC(C)C)ccc2S(=O)(=O)N([C@H](C)CO)C[C@@H]1C`, the CPE inhibition was 16.2%.
`C[C@@H]1CN([C@@H](C)CO)S(=O)(=O)c2ccc(C#CC(C)(C)O)cc2O[C@H]1CN(C)C(=O)CN(C)C` showed a CPE inhibition of 14.1%.
Molecule `CO[C@H](CN(C)S(=O)(=O)c1ccc(Cl)cc1)[C@@H](C)CN(Cc1ccccc1Cl)[C@H](C)CO` has a CPE inhibition of 2.31%.
`CCC(=O)N1C[C@H](C)[C@H](OC)CN(C)C(=O)c2ccc(NS(C)(=O)=O)cc2OC[C@H]1C` showed a CPE inhibition of -1.33%.
Work on `C[C@H](CO)N1C[C@H](C)[C@@H](CN(C)Cc2ccc(Oc3ccccc3)cc2)Oc2cc(-c3ccncc3)ccc2S1(=O)=O` yielded a CPE inhibition of -22.7%.
`COc1ccc(NC(=O)Nc2ccc3c(c2)OC[C@@H](C)NC[C@@H](C)[C@H](OC)CN(C)C3=O)cc1` gave a CPE inhibition of -3.84%.
`CN1[C@@H]2c3ccc(-c4cccc(F)c4)c(=O)n3C[C@@H]2[C@@H](CO)[C@@H]1C(=O)NC1CCC1` gave a CPE inhibition of -3.71%.
Work on `C[C@@H]1CN([C@@H](C)CO)C(=O)c2cccc(NC(=O)NC3CCCCC3)c2O[C@@H]1CN(C)CC1CCCCC1` yielded a CPE inhibition of 12.9%.
With `COc1ccccc1-c1sc2ccccc2c1-c1ccc(Br)nc1` the CPE inhibition was 24.6% (active).
In the case of `CC(C)CC(COCc1ccc(Cl)cc1)N1CCN(C(=O)c2ccc(C(F)(F)F)cc2)CCC1=O` (stereo not given), the CPE inhibition is reported as 49.9% (active).
In the case of `COc1ccc(NC(=O)Nc2ccc3c(c2)C(=O)N([C@H](C)CO)C[C@@H](C)[C@@H](CN(C)C(=O)NC(C)C)OCCCC[C@H](C)O3)cc1`, the CPE inhibition is reported as 4.29%.
With `N#Cc1c(NC(=O)c2ccc(N3CCOCC3)c([N+](=O)[O-])c2)sc2c1CCCC2` the CPE inhibition was 46.3% (active).
With `Cc1c(C(=O)NCCN2C(=O)S/C(=C\c3cccs3)C2=O)cccc1[N+](=O)[O-]` the CPE inhibition was 27% (active).
With `COc1ccc(S(=O)(=O)N(C)C[C@H]2OCCCC[C@@H](C)Oc3ccc(NC(=O)c4ccncc4)cc3C(=O)N([C@H](C)CO)C[C@@H]2C)cc1` the CPE inhibition was -4.42%.
Work on `CN1CCN(CC(=O)Nc2cccc([N+](=O)[O-])c2)CC1` yielded a CPE inhibition of -4.21%.
With `N[C@@H]1CC[C@H](CCn2cc(C3CC3)nn2)O[C@@H]1CO` the CPE inhibition was -2.16%.
In the case of `CN1CCN(C(=O)C[C@@H]2CC[C@@H]3[C@@H](COc4ccc(NC(=O)c5ccc(F)c(F)c5)cc4C(=O)N3C)O2)CC1`, the CPE inhibition is reported as -5.7%.
With `CO[C@@H]1CN(C)C(=O)c2cc(NS(C)(=O)=O)ccc2OC[C@@H](C)N(C(=O)C2CCC2)C[C@@H]1C` the CPE inhibition was 23.4% (active).
With `C[C@@H]1CN([C@H](C)CO)S(=O)(=O)c2ccc(C#CCC3CCCC3)cc2O[C@H]1CN(C)C(=O)CC1CC1` the CPE inhibition was 9.35%.
For `Cc1noc(C)c1S(=O)(=O)Nc1ccc2c(c1)C(=O)N([C@H](C)CO)C[C@H](C)[C@H](CN(C)S(C)(=O)=O)OCCCC[C@H](C)O2`, the CPE inhibition was -2.38%.
`CCNC(=O)[C@@H]1[C@@H](CO)[C@@H]2Cn3c(ccc(C4=CCCCC4)c3=O)[C@@H]2N1Cc1ccccc1F` showed a CPE inhibition of 2.99%.
Work on `C[C@H]1CN([C@@H](C)CO)C(=O)Cc2cc(NC(=O)C3CC3)ccc2O[C@@H]1CN(C)S(=O)(=O)c1cccs1` yielded a CPE inhibition of 0.692%.
In the case of `CS(=O)(=O)N1[C@H](C#N)[C@H](c2ccccc2-c2ccc(F)cc2)[C@@H]1CO`, the CPE inhibition is reported as 29.1% (active).
With `COc1ccc2c3c(n(C)c2c1)[C@@H](CO)N(C(=O)c1ccc(F)cc1)CC31CN(C(=O)c2ccc(F)cc2)C1` the CPE inhibition was 2.03%.
In the case of `CCNC(=O)C[C@H]1CC[C@@H]2[C@H](COC[C@H](O)CN2C(=O)Nc2c(C)noc2C)O1`, the CPE inhibition is reported as -1.85%.
`O=C(C[C@H]1CC[C@H](NC(=O)C2CCC2)[C@@H](CO)O1)Nc1nccs1` gave a CPE inhibition of 0.802%.
Molecule `COc1ccc2c3c(n(C)c2c1)[C@@H](CO)N(C)CC31CN(CC2CC2)C1` has a CPE inhibition of -0.913%.
Work on `Cc1cccc([C@H]2[C@@H]3C=CC[C@@H](C)[C@@H]3C(=O)N2Cc2ccccc2)c1` yielded a CPE inhibition of -1.21%.
For `CO[C@H]1CN(C)C(=O)c2cc(NS(=O)(=O)c3ccc(C)cc3)ccc2OC[C@H](C)NC[C@H]1C`, the CPE inhibition was -0.879%.
Molecule `N#C[C@@H]1[C@@H](c2ccc(C#Cc3cccc(F)c3)cc2)[C@@H](CO)N1C(=O)C1CCC1` has a CPE inhibition of -2.98%.
`O=C(N/N=C/c1ccccn1)c1ccc(S(=O)(=O)N2CCCCCC2)cc1` showed a CPE inhibition of 0.844%.
For `COc1ccc2c3c([nH]c2c1)[C@H](CO)N(C(=O)Nc1ccc(F)cc1)CC31CN(S(=O)(=O)c2cccc(F)c2)C1`, the CPE inhibition was 1.82%.
`COc1ccc(CNC(=O)C[C@H]2C[C@H](C(=O)N3CCOCC3)[C@@]3(CCC4CCCC4)c4[nH]c5ccc(Cl)cc5c4CCN3C2=O)cc1OC` gave a CPE inhibition of 0.122%.
With `CC(=O)c1c(N2CCN(c3ccc(F)cc3)CC2)nc(=S)n(-c2ccccc2)c1C` the CPE inhibition was 46.2% (active).
For `COc1ccc(NC(=O)N(C)C[C@H]2OCCCC[C@H](C)Oc3ccc(NS(=O)(=O)c4ccc(Cl)cc4)cc3C(=O)N([C@@H](C)CO)C[C@H]2C)cc1`, the CPE inhibition was 12.8%.
Work on `CCC(=O)N1CC2(CN(C(=O)Nc3ccccc3F)C2)c2c([nH]c3cc(OC)ccc23)[C@H]1CO` yielded a CPE inhibition of 10.3%.
With `COCC(=O)N1[C@H](CNC(=O)c2ccccn2)[C@H](c2ccccc2)[C@@H]1CO` the CPE inhibition was 35.1% (active).
In the case of `C[C@@H]1CCCCO[C@@H](CN(C)Cc2ccncc2)[C@H](C)CN([C@@H](C)CO)C(=O)c2cc(NS(=O)(=O)c3ccccc3)ccc2O1`, the CPE inhibition is reported as -0.228%.
With `CNS(=O)(=O)c1cccc(C(=O)OCC(=O)N2c3ccccc3NC(=O)C2(C)C)c1` the CPE inhibition was 28.3% (active).
For `CC(C)CC#Cc1ccc([C@@H]2[C@@H](CO)N3C(=O)CN(C(=O)c4cnccn4)C[C@@H]23)cc1`, the CPE inhibition was -1.01%.
In the case of `C/C=C/c1ccc([C@@H]2[C@H](CO)N(CCC(F)(F)F)C23CN(C(=O)CC)C3)cc1`, the CPE inhibition is reported as 8.21%.
In the case of `N#C[C@H]1[C@H](c2ccc(C#Cc3ccc(F)cc3)cc2)[C@@H](CO)N1C(=O)C1CCCC1`, the CPE inhibition is reported as 22.7% (active).
Work on `CC(=O)N(C)C[C@H]1Oc2ncc(C#CC3(O)CCCC3)cc2C(=O)N([C@@H](C)CO)C[C@@H]1C` yielded a CPE inhibition of -10.8%.
`Cc1ccc(CC2(C)C(=O)Nc3ccc(OC(F)(F)F)cc32)cc1` (stereo not given) gave a CPE inhibition of 6.39%.
For `C[C@@H]1CCCCO[C@H](CN(C)S(=O)(=O)c2ccc(Cl)cc2)[C@H](C)CN([C@@H](C)CO)C(=O)c2cc(NS(=O)(=O)c3cccs3)ccc2O1`, the CPE inhibition was 63.8% (active).
`Cc1ccc(C)c(CN2CCC(CNC(=O)C3CCCN(c4ncnc5c4nc4n5CCCCC4)C3)CC2)c1` (stereo not given) gave a CPE inhibition of 3.53%.
`C[C@H](CO)N1C[C@H](C)[C@@H](CN(C)Cc2ccc3c(c2)OCO3)Oc2ccc(NC(=O)Nc3ccc(F)cc3)cc2C1=O` gave a CPE inhibition of -6.58%.
Work on `C[C@H](O)C#Cc1ccc([C@@H]2[C@@H](CO)N3CCCCN(C(=O)c4ccc(F)cc4)C[C@H]23)cc1` yielded a CPE inhibition of 4.05%.
In the case of `CC(C)(C)OC(=O)C[C@@H]1C/C=C\C[C@H](CC(=O)N[C@@H](CO)Cc2ccccc2)C(=O)N[C@H](Cc2ccccc2)COC1=O`, the CPE inhibition is reported as 21.2% (active).

From PubChem BioAssay AID651640 (Broad Institute, 2012)
